According to PubChem BioAssay (NCATS):
Inconclusive results are not listed. The source made the active and inactive calls. Calls follow the shape of the dose curve; as a rule, active = well fitted curve in the direction sought with a large enough effect; inconclusive = small, poorly fitted or top-dose-only effect, or another doubt; inactive = no such curve, though single readings can be large; an effect the other way counts as inactive or inconclusive.

Assays:
[1] = Quantitative High-Throughput drug screen in 47 multiple myeloma cell lines against the NCATS MIPE library collection: JIM3_ECACC cell viability assay (AID 1918963; also: nearly all actives have a fitted effect of over 35% in size)
How it was run: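 Steps: seed 500 cells per well; pin-transfer MIPE 4.0 library; incubate 48 h at 37C, 5% CO2, humidified; add CellTiter-Glo, 5 min room temperature; read luminescence.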

[2] = Quantitative High-Throughput drug screen in 47 multiple myeloma cell lines against the NCATS MIPE library collection: JJN3_DSMZ cell viability assay (AID 1918966; also: nearly all actives have a fitted effect of over 50% in size)
How it was run: (§1)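 CellTiter-Glo ATP luminescence gave viability after 48 h compound treatment at 37C of 500 multiple myeloma cells per well. Normalisation used DMSO-only wells as 100% and media-only wells as 0% viability; primary qHTS of approved and investigational drugs.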

[3] = Quantitative High-Throughput drug screen in 47 multiple myeloma cell lines against the NCATS MIPE library collection: H1112_PLB cell viability assay (AID 1918967; also: nearly all actives have a fitted effect of over 30% in size)
How it was run: as §1

[4] = Quantitative High-Throughput drug screen in 47 multiple myeloma cell lines against the NCATS MIPE library collection: Karpas25_ECACC cell viability assay (AID 1918968; also: nearly all actives have a fitted effect of over 35% in size)
How it was run: as §1

[5] = Quantitative High-Throughput drug screen in 47 multiple myeloma cell lines against the NCATS MIPE library collection: KMS12BM_JCRB cell viability assay (AID 1918971); also: nearly all actives have a fitted effect of over 35% in size
How it was run: (§2)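 Relative luminescence from CellTiter-Glo served as the viability signal, referenced to DMSO-treated (100%) and cell-free medium (0%) controls. Treatment lasted 48 hours at 37C with 500 cells per well.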

[6] = Quantitative High-Throughput drug screen in 47 multiple myeloma cell lines against the NCATS MIPE library collection: KMS20_JCRB cell viability assay (AID 1918973); also: nearly all actives have a fitted effect of over 45% in size
How it was run: as §1

[7] = Quantitative High-Throughput drug screen in 47 multiple myeloma cell lines against the NCATS MIPE library collection: KMS21BM_JCRB cell viability assay (AID 1918974); conditions: ATP luminescence, 48 h; viability: at 45.8 µM (top of the series)
How it was run: as §1

[8] = Quantitative High-Throughput drug screen in 47 multiple myeloma cell lines against the NCATS MIPE library collection: KMS26_JCRB cell viability assay (AID 1918975); also: nearly all actives have a fitted effect of over 45% in size
How it was run: as §2

[9] = Quantitative High-Throughput drug screen in 47 multiple myeloma cell lines against the NCATS MIPE library collection: MOLP8_DSMZ cell viability assay (AID 1918977); also: nearly all actives have a fitted effect of over 45% in size
How it was run: (§3)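 500 cells/well; MIPE 4.0 drugs pin-transferred; 48 h, 37C, 5% CO2. CellTiter-Glo, 5 min RT, luminescence. Controls: DMSO 100%, media 0%.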

[10] = Quantitative High-Throughput drug screen in 47 multiple myeloma cell lines against the NCATS MIPE library collection: NCIH929_DSMZ cell viability assay (AID 1918978); also: nearly all actives have a fitted effect of over 35% in size
How it was run: as §3

[11] = Quantitative High-Throughput drug screen in 47 multiple myeloma cell lines against the NCATS MIPE library collection: OCIMY1_PLB cell viability assay (AID 1918979); also: nearly all actives have a fitted effect of over 35% in size
How it was run: as §3

[12] = Quantitative High-Throughput drug screen in 47 multiple myeloma cell lines against the NCATS MIPE library collection: MM1R_ATCC cell viability assay (AID 1918981); also: nearly all actives have a fitted effect of over 35% in size
How it was run: as §3

[13] = Quantitative High-Throughput drug screen in 47 multiple myeloma cell lines against the NCATS MIPE library collection: INA6_PLB cell viability assay (AID 1918965; also: nearly all actives have a fitted effect of over 55% in size)
How it was run: (§4)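 CellTiter-Glo luminescence (ATP) after 48 h compound exposure, 37C/5% CO2; 500 cells/well; MIPE 4.0 approved/investigational drugs pinned in; DMSO = 100%, media only = 0% viability.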

[14] = Quantitative High-Throughput drug screen in 47 multiple myeloma cell lines against the NCATS MIPE library collection: MM1S_ATCC cell viability assay (AID 1918980); also: nearly all actives have a fitted effect of over 45% in size
How it was run: as §3

[15] = Quantitative High-Throughput drug screen in 47 multiple myeloma cell lines against the NCATS MIPE library collection: KMS27_JCRB cell viability assay (AID 1918970); conditions: KMS27 myeloma cells, CellTiter-Glo ATP viability, 48 h; viability (% of DMSO): at 45.8 µM (top of the series); also: nearly all actives have a fitted effect of over 30% in size
How it was run: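 Each line is seeded at 500 cells per well and treated with library compounds for 48 hours under 37 °C, 5% CO2. CellTiter-Glo is then added for 5 min at room temperature before median relative luminescence is recorded.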

[16] = Quantitative High-Throughput drug screen in 47 multiple myeloma cell lines against the NCATS MIPE library collection: KMS12PE_JCRB cell viability assay (AID 1918972); also: nearly all actives have a fitted effect of over 30% in size
How it was run: as §4

[17] = Quantitative High-Throughput drug screen in 47 multiple myeloma cell lines against the NCATS MIPE library collection: MMM1_PLB cell viability assay (AID 1918976); also: nearly all actives have a fitted effect of over 35% in size
How it was run: as §3

Measured: Potency
Potency is read from the fitted curve at half-maximal effect.

CC[C@H](CC[C@@H](C)[C@H]1CC[C@H]2[C@@H]3CC=C4C[C@@H](O)CC[C@]4(C)[C@@H]3CC[C@]12C)C(C)C
not listed: [13] | [14] | [15] | [16] | [17]
inactive: all other assays above

CC(C)n1cnc2c(NCCc3ccc(O)cc3)nc(-c3csc4ccccc34)nc21
active: [1] 9350 nM | [13] 20900 nM | [3] 13200 nM | [4] 4180 nM | [6] 7430 nM | [8] 11800 nM | [11] 20900 nM | [14] 743 nM | [12] 7430 nM

COc1ccc(Nc2cc(-c3cnc(N)nc3)nc(N3CCOCC3)n2)cn1
active: [1] 3720 nM | [13] 4180 nM | [2] 4690 nM | [4] 1660 nM | [15] 372 nM | [5] 2960 nM | [16] 2090 nM | [6] 4180 nM | [8] 4180 nM | [17] 1870 nM | [9] 833 nM | [10] 264 nM | [14] 4690 nM | [12] 1660 nM

CC(=O)O[C@H]1C[C@@H]2CC[C@H]3[C@H]4C[C@H]([N+]5(C)CCCCC5)[C@@H](OC(C)=O)[C@@]4(C)CC[C@@H]3[C@@]2(C)C[C@H]1N1CCCCC1
active: [14] 6620 nM
not listed: [2] | [6] | [17]
inactive: all other assays above

Nc1cccc2c1C(=O)N(C1CCC(=O)NC1=O)C2=O (stereo not given)
inactive: [3] | [16] | [9] | [11]
active: [1] 93.5 nM | [13] 4180 nM | [4] 8330 nM | [14] 526 nM | [12] 2090 nM

NS(=O)(=O)OC[C@@H]1C[C@@H](n2ccc3c(N[C@H]4CCc5ccccc54)ncnc32)C[C@H]1O
active: [1] 13200 nM | [13] 118 nM | [2] 1320 nM | [4] 833 nM | [5] 6620 nM | [8] 2640 nM | [10] 833 nM | [14] 2640 nM

CCOC(=O)C=C[C@H](C[C@@H]1CCNC1=O)NC(=O)[C@@H](CC(=O)[C@@H](NC(=O)c1cc(C)on1)C(C)C)Cc1ccc(F)cc1
not listed: [5] | [7] | [9] | [13] | [17]
inactive: all other assays above

Cn1cnc2c(F)c(Nc3ccc(Br)cc3F)c(C(=O)NOCCO)cc21
inactive: [16] | [9] | [11]
active: [1] 372 nM | [13] 18.7 nM | [15] 7.4 nM | [6] 66.2 nM

Cc1cnc(Nc2ccc(CN3CCOCC3)cc2)nc1Nc1cccc(S(=O)(=O)NC(C)(C)C)c1
active: [1] 2640 nM | [13] 372 nM | [2] 6620 nM | [3] 3320 nM | [4] 1320 nM | [5] 3320 nM | [6] 2640 nM | [17] 10500 nM | [9] 2090 nM | [10] 1660 nM | [14] 5900 nM | [12] 4690 nM

COc1cc(C(C)C)c(Oc2cnc(NC(CO)CO)nc2N)cc1I
active: [4] 18700 nM | [7] 662 nM | [8] 2640 nM | [14] 1050 nM | [12] 2640 nM
inactive: [1] | [13] | [3] | [5] | [9] | [10] | [11]

CC(=O)N[C@@H]1[C@H](O[C@@H]2c3ccc(c(Cl)c3)Oc3cc4cc(c3O[C@H]3O[C@H](CO)[C@@H](O)[C@H](O)[C@H]3NC(=O)CCCCCCCC(C)C)Oc3ccc(cc3Cl)C[C@H]3NC(=O)[C@H](N)c5ccc(O)c(c5)Oc5cc(O)cc(c5)[C@H](NC3=O)C(=O)N[C@H]4C(=O)N[C@H]3C(=O)N[C@@H]2C(=O)N[C@@H](C(=O)O)c2cc(O)cc(O[C@H]4O[C@H](CO)[C@@H](O)[C@H](O)[C@H]4O)c2-c2cc3ccc2O)O[C@H](CO)[C@@H](O)[C@@H]1O
not listed: [2] | [3] | [6] | [7] | [8] | [14] | [17]
inactive: all other assays above

COc1ccnc2[nH]cc(C(=O)C(=O)N3CCN(C(=O)c4ccccc4)C[C@@H]3C)c12
active: [2] 13200 nM
not listed: [6] | [7] | [15] | [17]
inactive: all other assays above

C=C1C[C@@]2(O)O[C@@]3(C[C@H]2C(C)C)[C@H](C)CC[C@H]13
active: [14] 1480 nM
not listed: [4] | [7] | [8] | [10] | [17]
inactive: all other assays above

CC(=O)N[C@H]1[C@@H]([C@H](O)[C@H](O)CO)OC(C(=O)O)=C[C@@H]1N=C(N)N
not listed: [2] | [6] | [7] | [9] | [16] | [17]
inactive: all other assays above
